About 7,900 targets were measured; listed, in parts, are those with a hit and a random draw of the rest. About 0.6% of all pairs of compound and target were hits.
The targets below were run with CC(C)C[C@@H](C=O)NC(=O)[C@H](CC(C)C)NC(=O)[C@H](CC(C)C)NC(=O)OCc1ccccc1 (assay: log2 fold change, soluble protein after heating vs DMSO (PISA); higher = thermal stabilisation; K562 cells, 10 uM, 30 min; active = over 0.2 and 3.5 SD of the protein, either way, in both replicates (recomputed)).
Summary of the method: (§1)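 K562 cells at 2×10^6 cells/mL were exposed to 10 μM compound for 30 min, then aliquots were heated for 3 min across 48°C-58°C, pooled, and extracted in PBS containing 0.5% NP-40 at 4°C. The supernatant after 21,000xg for 90 min was taken as soluble protein and measured by TMTpro 16plex LC-MS/MS with channel sums equalised. Thermal stability is reported relative to control samples, with values from duplicates. Fold changes are given on a log2 scale.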

Sequence of UniProt P46020 (P46020 whole entry, looked up): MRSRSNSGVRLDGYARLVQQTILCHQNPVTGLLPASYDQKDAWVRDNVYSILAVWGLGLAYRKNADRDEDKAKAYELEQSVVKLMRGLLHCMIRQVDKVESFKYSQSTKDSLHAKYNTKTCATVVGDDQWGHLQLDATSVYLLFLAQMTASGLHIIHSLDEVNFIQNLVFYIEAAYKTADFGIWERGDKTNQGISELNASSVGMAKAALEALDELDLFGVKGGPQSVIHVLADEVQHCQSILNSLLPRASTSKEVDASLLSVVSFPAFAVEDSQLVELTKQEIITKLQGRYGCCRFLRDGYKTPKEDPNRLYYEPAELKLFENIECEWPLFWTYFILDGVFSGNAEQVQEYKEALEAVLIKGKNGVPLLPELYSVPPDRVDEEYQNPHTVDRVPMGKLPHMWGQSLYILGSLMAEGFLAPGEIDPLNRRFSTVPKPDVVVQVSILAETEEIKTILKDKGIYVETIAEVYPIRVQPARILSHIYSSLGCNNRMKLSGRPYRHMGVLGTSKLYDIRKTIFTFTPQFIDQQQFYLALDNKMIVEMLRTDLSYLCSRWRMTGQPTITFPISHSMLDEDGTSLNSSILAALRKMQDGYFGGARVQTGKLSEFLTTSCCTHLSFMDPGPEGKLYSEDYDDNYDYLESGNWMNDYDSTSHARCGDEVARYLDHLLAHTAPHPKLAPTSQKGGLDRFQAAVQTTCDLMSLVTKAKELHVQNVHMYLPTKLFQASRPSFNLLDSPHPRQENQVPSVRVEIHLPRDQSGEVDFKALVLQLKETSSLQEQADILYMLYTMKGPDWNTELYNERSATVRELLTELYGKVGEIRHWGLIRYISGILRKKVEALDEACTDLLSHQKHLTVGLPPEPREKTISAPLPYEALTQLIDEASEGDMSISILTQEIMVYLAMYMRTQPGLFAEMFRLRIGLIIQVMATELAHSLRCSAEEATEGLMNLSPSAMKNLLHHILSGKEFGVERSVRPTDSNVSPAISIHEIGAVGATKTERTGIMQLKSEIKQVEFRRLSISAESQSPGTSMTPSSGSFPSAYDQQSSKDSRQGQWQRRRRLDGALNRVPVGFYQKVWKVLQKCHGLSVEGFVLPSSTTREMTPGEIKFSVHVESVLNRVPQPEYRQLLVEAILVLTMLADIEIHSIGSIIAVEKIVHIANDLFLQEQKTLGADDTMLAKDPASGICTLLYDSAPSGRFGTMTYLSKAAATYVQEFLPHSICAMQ
Sequence of UniProt Q15004 (Q15004 whole entry, looked up): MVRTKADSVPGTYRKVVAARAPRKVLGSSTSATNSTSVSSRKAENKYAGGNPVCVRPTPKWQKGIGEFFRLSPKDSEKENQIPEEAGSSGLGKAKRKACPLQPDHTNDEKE
Sequence of UniProt Q9Y5K3 (Q9Y5K3 whole entry, looked up): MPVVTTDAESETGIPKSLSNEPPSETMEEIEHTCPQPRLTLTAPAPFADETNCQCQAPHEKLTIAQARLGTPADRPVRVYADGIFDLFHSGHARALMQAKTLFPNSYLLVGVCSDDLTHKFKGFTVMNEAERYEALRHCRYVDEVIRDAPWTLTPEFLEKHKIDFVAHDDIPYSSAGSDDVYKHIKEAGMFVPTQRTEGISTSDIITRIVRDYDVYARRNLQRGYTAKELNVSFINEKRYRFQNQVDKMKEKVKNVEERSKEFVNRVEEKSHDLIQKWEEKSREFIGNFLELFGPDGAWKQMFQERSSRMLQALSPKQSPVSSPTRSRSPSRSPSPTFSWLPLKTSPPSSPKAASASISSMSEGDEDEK
Sequence of UniProt P48426 (P48426 whole entry, looked up): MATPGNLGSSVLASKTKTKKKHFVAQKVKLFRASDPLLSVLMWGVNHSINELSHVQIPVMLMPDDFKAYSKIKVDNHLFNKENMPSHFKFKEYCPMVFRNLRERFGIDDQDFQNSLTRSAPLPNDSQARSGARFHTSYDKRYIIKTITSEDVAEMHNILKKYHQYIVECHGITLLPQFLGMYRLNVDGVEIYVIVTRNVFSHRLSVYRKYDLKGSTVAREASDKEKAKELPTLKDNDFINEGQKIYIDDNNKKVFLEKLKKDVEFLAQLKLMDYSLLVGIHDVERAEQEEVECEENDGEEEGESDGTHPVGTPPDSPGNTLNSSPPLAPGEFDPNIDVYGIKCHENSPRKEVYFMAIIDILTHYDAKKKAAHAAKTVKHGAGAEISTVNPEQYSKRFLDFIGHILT
Sequence of UniProt O95997 (O95997 whole entry, looked up): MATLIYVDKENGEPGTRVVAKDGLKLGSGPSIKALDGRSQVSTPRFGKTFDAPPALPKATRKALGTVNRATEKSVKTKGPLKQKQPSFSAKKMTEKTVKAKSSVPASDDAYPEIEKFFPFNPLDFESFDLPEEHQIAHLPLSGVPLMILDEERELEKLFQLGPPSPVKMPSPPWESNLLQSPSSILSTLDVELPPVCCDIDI
Sequence of UniProt P62195 (P62195 whole entry, looked up): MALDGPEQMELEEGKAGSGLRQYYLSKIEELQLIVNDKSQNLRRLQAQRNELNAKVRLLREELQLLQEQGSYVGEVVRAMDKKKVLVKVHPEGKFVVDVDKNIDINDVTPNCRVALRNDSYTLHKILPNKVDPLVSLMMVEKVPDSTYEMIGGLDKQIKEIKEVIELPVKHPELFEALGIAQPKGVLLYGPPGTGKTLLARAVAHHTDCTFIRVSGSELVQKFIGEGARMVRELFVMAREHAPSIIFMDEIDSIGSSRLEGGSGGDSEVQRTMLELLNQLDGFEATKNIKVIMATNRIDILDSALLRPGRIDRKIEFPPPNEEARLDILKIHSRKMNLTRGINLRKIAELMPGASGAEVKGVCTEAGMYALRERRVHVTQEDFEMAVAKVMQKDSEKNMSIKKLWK
Sequence of UniProt Q9UNM6 (Q9UNM6 whole entry, looked up): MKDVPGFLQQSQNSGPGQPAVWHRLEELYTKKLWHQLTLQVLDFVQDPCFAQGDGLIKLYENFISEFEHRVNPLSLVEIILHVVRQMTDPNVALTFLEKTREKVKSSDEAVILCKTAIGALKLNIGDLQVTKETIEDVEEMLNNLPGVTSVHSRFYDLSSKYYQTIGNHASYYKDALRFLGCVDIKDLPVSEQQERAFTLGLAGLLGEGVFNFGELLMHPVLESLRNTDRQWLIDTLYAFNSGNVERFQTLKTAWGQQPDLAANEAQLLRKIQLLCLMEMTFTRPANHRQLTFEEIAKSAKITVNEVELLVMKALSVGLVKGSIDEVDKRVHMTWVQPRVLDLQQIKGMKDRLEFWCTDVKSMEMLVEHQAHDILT
Sequence of UniProt Q8WUK0 (Q8WUK0 whole entry, looked up): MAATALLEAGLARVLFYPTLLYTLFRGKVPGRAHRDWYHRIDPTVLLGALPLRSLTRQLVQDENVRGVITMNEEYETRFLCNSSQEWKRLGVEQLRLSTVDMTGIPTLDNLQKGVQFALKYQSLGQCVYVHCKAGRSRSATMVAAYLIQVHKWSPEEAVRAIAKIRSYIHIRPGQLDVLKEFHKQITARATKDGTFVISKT
Sequence of UniProt Q2TAL8 (Q2TAL8 whole entry, looked up): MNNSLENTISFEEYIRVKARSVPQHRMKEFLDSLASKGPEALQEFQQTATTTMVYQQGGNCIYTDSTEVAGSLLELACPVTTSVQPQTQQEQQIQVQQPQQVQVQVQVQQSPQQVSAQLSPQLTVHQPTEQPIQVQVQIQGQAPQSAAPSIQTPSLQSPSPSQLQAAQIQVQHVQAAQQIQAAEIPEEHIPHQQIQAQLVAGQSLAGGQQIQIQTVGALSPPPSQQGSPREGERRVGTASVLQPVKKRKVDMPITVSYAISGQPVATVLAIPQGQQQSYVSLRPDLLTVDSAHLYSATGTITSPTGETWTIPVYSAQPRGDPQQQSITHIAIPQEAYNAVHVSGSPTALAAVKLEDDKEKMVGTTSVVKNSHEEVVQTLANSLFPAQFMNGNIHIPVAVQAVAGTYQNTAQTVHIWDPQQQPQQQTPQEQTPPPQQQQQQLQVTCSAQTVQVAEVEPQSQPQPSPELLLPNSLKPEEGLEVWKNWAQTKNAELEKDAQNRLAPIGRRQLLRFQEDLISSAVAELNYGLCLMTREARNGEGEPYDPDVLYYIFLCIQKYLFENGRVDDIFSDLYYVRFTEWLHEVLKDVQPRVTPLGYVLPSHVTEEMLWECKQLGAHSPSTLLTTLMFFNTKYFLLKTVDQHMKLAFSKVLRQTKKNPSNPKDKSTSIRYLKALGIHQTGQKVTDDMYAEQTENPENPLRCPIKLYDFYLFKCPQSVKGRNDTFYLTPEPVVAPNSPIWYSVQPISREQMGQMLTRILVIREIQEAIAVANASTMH
Sequence of UniProt P51665 (P51665 whole entry, looked up): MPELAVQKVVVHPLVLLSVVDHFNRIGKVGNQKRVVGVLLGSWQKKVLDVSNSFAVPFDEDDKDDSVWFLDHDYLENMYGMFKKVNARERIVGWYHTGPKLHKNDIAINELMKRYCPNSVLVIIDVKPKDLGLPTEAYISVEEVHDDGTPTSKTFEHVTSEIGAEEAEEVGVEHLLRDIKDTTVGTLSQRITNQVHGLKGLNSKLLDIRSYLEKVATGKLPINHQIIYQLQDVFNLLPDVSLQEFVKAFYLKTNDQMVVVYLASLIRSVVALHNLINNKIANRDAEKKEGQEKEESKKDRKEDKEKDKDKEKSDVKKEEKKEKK
Sequence of UniProt Q13362 (Q13362 whole entry, looked up): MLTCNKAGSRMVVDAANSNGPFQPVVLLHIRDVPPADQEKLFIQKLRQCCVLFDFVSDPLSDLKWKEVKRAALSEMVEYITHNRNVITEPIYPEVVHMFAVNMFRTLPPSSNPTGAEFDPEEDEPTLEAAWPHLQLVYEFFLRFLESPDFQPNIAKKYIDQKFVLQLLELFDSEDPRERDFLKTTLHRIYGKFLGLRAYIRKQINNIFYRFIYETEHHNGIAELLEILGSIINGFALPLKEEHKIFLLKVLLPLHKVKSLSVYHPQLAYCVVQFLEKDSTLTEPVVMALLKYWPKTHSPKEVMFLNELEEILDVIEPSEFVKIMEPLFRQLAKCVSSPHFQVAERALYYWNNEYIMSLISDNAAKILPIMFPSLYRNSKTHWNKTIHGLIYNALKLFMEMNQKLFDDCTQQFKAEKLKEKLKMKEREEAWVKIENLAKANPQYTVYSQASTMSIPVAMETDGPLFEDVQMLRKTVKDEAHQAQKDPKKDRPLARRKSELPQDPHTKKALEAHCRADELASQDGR

Row | Target | log2 fold change
1 | PCLAF (UniProt Q15004) | 0.278 (active)
2 | PTGFRN (UniProt Q9P2B2) | 0.07 (inactive)
3 | PSMD7 (UniProt P51665) | -0.216 (active)
4 | POTEI (UniProt P0CG38) | -0.025 (inactive)
5 | POMP (UniProt Q9Y244) | -0.002 (inactive)
6 | PRKACB isoform 2 (UniProt P22694) | 0.054 (inactive)
7 | PPP2R5A (UniProt Q15172) | 0.023 (inactive)
8 | PHKA2 (UniProt P46019) | 0.065 (inactive)
9 | PCTP (UniProt Q9UKL6) | -0.012 (inactive)
10 | PEX11B (UniProt O96011) | -0.058 (inactive)
11 | PRKAR1B (UniProt P31321) | 0.007 (inactive)
12 | PTPMT1 (UniProt Q8WUK0) | 0.052 (inactive)
13 | POLD1 (UniProt P28340) | 0.11 (inactive)
14 | PSMD9 (UniProt O00233) | -0.015 (inactive)
15 | QRICH1 (UniProt Q2TAL8) | 0.08 (inactive)
16 | PNPLA8 (UniProt Q9NP80) | 0.003 (inactive)
17 | POLA1 (UniProt P09884) | 0.005 (inactive)
18 | PSMD1 (UniProt Q99460) | -0.254 (active)

Row | Target | log2 fold change
19 | PHKA1 (UniProt P46020) | 0.195 (inactive)
20 | PPP2R5C isoform 5 (UniProt Q13362) | 0.031 (inactive)
21 | PTRHD1 (UniProt Q6GMV3) | -0.01 (inactive)
22 | PSMC5 (UniProt P62195) | -0.273 (active)
23 | PDLIM7 (UniProt Q9NR12) | -0.045 (inactive)
24 | PTTG1 (UniProt O95997) | 0.393 (active)
25 | PEX16 isoform 2 (UniProt Q9Y5Y5) | 0.033 (inactive)
26 | PCYT1B (UniProt Q9Y5K3) | 0.027 (inactive)
27 | PSMD13 (UniProt Q9UNM6) | -0.265 (active)
28 | PIP4P1 isoform 2 (UniProt Q86T03) | 0.022 (inactive)
29 | PIP4K2A (UniProt P48426) | 0.018 (inactive)
30 | PRIM1 (UniProt P49642) | 0.046 (inactive)
31 | PRKAR2A (UniProt P13861) | -0.023 (inactive)
32 | PLSCR1 (UniProt O15162) | -0.036 (inactive)
33 | PHKG2 (UniProt P15735) | 0.017 (inactive)
34 | POLR3D (UniProt P05423) | -0.002 (inactive)
35 | PDE4DIP isoform 4 (UniProt Q5VU43) | 0.087 (inactive)
36 | PLA2G15 (UniProt Q8NCC3) | 0.113 (inactive)

Each target was assayed with CC(C)N(C[C@H]1O[C@@H](n2cnc3c(N)ncnc32)[C@H](O)[C@@H]1O)[C@H]1C[C@@H](CCc2nc3cc(C(C)(C)C)ccc3[nH]2)C1 [pinometostat] in the same assay as above.
Summary of the method: as §1

Row | Target | log2 fold change
37 | PCLAF (UniProt Q15004) | -0.012 (inactive)
38 | PTGFRN (UniProt Q9P2B2) | 0.002 (inactive)
39 | PSMD7 (UniProt P51665) | 0.066 (inactive)
40 | POTEI (UniProt P0CG38) | -0.179 (inactive)
41 | POMP (UniProt Q9Y244) | -0.023 (inactive)
42 | PRKACB isoform 2 (UniProt P22694) | -0.008 (inactive)
43 | PPP2R5A (UniProt Q15172) | 0.025 (inactive)
44 | PHKA2 (UniProt P46019) | 0.138 (inactive)
45 | PCTP (UniProt Q9UKL6) | -0.013 (inactive)
46 | PEX11B (UniProt O96011) | -0.031 (inactive)
47 | PRKAR1B (UniProt P31321) | 0.105 (inactive)
48 | PTPMT1 (UniProt Q8WUK0) | 0.013 (inactive)
49 | POLD1 (UniProt P28340) | 0.024 (inactive)
50 | PSMD9 (UniProt O00233) | -0.039 (inactive)
51 | QRICH1 (UniProt Q2TAL8) | 0.026 (inactive)
52 | PNPLA8 (UniProt Q9NP80) | 0.064 (inactive)
53 | POLA1 (UniProt P09884) | -0.027 (inactive)
54 | PSMD1 (UniProt Q99460) | 0.023 (inactive)

Row | Target | log2 fold change
55 | PHKA1 (UniProt P46020) | -0.023 (inactive)
56 | PPP2R5C isoform 5 (UniProt Q13362) | 0.011 (inactive)
57 | PTRHD1 (UniProt Q6GMV3) | 0.003 (inactive)
58 | PSMC5 (UniProt P62195) | 0.021 (inactive)
59 | PDLIM7 (UniProt Q9NR12) | -0.019 (inactive)
60 | PTTG1 (UniProt O95997) | 0.036 (inactive)
61 | PEX16 isoform 2 (UniProt Q9Y5Y5) | -0.052 (inactive)
62 | PCYT1B (UniProt Q9Y5K3) | -0.011 (inactive)
63 | PSMD13 (UniProt Q9UNM6) | 0.09 (inactive)
64 | PIP4P1 isoform 2 (UniProt Q86T03) | -0.031 (inactive)
65 | PIP4K2A (UniProt P48426) | -0.067 (inactive)
66 | PRIM1 (UniProt P49642) | 0.114 (inactive)
67 | PRKAR2A (UniProt P13861) | 0.074 (inactive)
68 | PLSCR1 (UniProt O15162) | -0.015 (inactive)
69 | PHKG2 (UniProt P15735) | 0.054 (inactive)
70 | POLR3D (UniProt P05423) | 0.109 (inactive)
71 | PDE4DIP isoform 4 (UniProt Q5VU43) | -0.05 (inactive)
72 | PLA2G15 (UniProt Q8NCC3) | 0.006 (inactive)
